Data on seven compounds can be found in PubChem BioAssay (NCATS).

Unmarked numbers belong to inactive results. Results filed as inconclusive are left out. Activity calls are given as the source filed them. Unless noted, calls follow the shape of the dose curve; as a rule, active = well fitted curve in the direction sought with a large enough effect; inconclusive = small, poorly fitted or top-dose-only effect, or another doubt; inactive = no such curve, though single readings can be large; an effect the other way counts as inactive or inconclusive.

Test [1] addresses Lysosomal acid glucosylceramidase (Homo sapiens) (UniProt P04062). The experiment in a line: Glucocerebrosidase-p2 (AID 348; in the data active = potency below about 10 µM; also: potency is read from the fitted curve at half-maximal effect). The note with it: purified GBA, blue fluorogenic substrate, 40 min. The essentials: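 Normal human glucocerebrosidase (0.2 nM) with blue fluorogenic substrate (80 uM final) in citrate/phosphate pH 5.9 with 10mM sodium taurocholate, 0.01% tween-20; 40 min RT, NaOH/glycine stop; fluorescence Ex 365/Em 440; AC50 from a titration from 0.6 nM upwards.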

The nature of test [2]: AP1 Signaling Pathway (AID 357; active = well fitted curve in either direction with a large enough effect, not every such curve was filed as active;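 also: ME-180 reporter cells stimulated with EGF at its EC50 level; % is scaled to controls: 0 for no effect and ±100 for the full control effect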). The following applies: ME-180 AP-1-bla reporter, EGF-induced, beta-lactamase ratio, 5 h; at 7.69 µM (top of the series) unless noted. The essentials:
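First, ME-180 AP-1-bla cells were cultured overnight at 37 °C in low-serum Opti-MEM. Next, titrated compounds with EC50 EGF were incubated 5 hours. Finally, CCF4 was added for 2.5 hours and the 460/530 nm ratio recorded.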

The nature of test [3]: NFAT Signaling Pathway (AID 444; active = well fitted curve in either direction with a large enough effect, not every such curve was filed as active;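 also: carbachol stimulus at about its EC50 of 1 µM final; % is scaled to controls: 0 for no effect and ±100 for the full control effect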). The following applies: Jurkat NFAT-bla M1, carbachol, beta-lactamase ratio, 5 h; at 7.69 µM (top of the series) unless noted. The essentials: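 Read-out: CCF4 FRET ratio (460 nm/530 nm) after 1 h RT dye loading, used for %activity and AC50 from titration series. Cells: Jurkat NFAT-β-lactamase/M1 line, treated with compound plus 1 uM carbachol for 5 h, 37 °C.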

Test [4] can be described thus: Stat Signaling Pathway (AID 446; active = well fitted curve in either direction with a large enough effect, not every such curve was filed as active;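 also: ME-180 cervical cancer cells given 40 pM IL-6 alongside compound; SIE-controlled beta-lactamase reporter measured as 460/530 nm FRET emission ratio; % is scaled to controls: 0 for no effect and ±100 for the full control effect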). The note with it: ME-180 (cervical carcinoma) SIE beta-lactamase reporter, IL-6 stimulated, 5 h; at 7.69 µM (top of the series) unless noted. A digest of the protocol:
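Overnight-plated ME-180 cells bearing a STAT Inducible Element beta-lactamase reporter; 5 h co-exposure to compound and 40 pM IL-6; values normalized to 300 pM IL-6 and 125 nM JAK inhibitor controls.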

Test [5] has as its target Glucocorticoid receptor (Homo sapiens) (UniProt P04150). In words: GR-GFP Redistribution (AID 450;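 active = compounds whose dose series gives a full or clear partial fitted curve of increased nuclear translocation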; also: potency is read from the fitted curve at half-maximal effect). The note with it: U2OS GR-GFP nuclear translocation, laser cytometry, 2 h.
The target is the same in test [6]. The experiment in a line: GR-EFC Redistribution (AID 451; calls by dose curve; also: potency is read from the fitted curve at half-maximal effect). The following applies: CHO-K1 GR-EFC translocation, beta-gal luminescence, 2 h. The essentials:
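Translocation of GR-ED fusion to nuclear EA restores b-gal, read by luminescence after 1 h room-temperature detection. Engineered CHO-K1 biosensor cells, 1,000/well, exposed 2 h at 37 C to titrations up to 46 uM final.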

In test [7] the target is Mitogen-activated protein kinase 10 (Mus musculus) (UniProt Q61831). The experiment in a line: JNK3 AlphaScreen Assay (AID 530; active = well fitted curve in either direction with a large enough effect, not every such curve was filed as active;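 also: kinase came from lysate of stimulated human HepG2 cells; signal reports phosphorylation of biotinylated GST-cJun 1-79 at Ser73 with 10 µM ATP; % is scaled to controls: 0 for no effect and ±100 for the full control effect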). The note with it: JNK3 lysate, c-Jun phosphorylation; series mostly up to 57.1 µM. A digest of the protocol: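 qHTS titrations with 15 min compound pre-incubation before adding ATP (10 uM final). Read-out: AlphaScreen of Ser73-phosphorylated biotin-GST-cJun using HepG2 lysate JNK3 activated by IL-1β and TNFα.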
Background: In Alpha technology, singlet oxygen from a donor bead excites a nearby acceptor bead.

Test [8] deals with 3',5'-cyclic-AMP phosphodiesterase 4B (Homo sapiens) (UniProt Q07343). The experiment in a line: qHTS Assay for Inhibitors of PDE-IV (AID 607; active = well fitted activation curve with a large enough effect in the main read-out, with a control signal flat, not every such curve was filed as active; also: % of control where 0% means no effect). The following applies: HEK293 ACTOne CNG channel cells, membrane potential fluorescence; series mostly up to 22.9 µM. The essentials: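 Live HEK293 cells with a modified cyclic nucleotide-gated (CNG) channel report intracellular cAMP via membrane-potential dye fluorescence (ex 535/em 590 nm). Endogenous PDE-IV was targeted. Compounds were tested at up to 22.9 uM final; RO 20-1724 100 uM served as control.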
Sequence of 3',5'-cyclic-AMP phosphodiesterase 4B (Homo sapiens) (Q07343 whole entry, looked up): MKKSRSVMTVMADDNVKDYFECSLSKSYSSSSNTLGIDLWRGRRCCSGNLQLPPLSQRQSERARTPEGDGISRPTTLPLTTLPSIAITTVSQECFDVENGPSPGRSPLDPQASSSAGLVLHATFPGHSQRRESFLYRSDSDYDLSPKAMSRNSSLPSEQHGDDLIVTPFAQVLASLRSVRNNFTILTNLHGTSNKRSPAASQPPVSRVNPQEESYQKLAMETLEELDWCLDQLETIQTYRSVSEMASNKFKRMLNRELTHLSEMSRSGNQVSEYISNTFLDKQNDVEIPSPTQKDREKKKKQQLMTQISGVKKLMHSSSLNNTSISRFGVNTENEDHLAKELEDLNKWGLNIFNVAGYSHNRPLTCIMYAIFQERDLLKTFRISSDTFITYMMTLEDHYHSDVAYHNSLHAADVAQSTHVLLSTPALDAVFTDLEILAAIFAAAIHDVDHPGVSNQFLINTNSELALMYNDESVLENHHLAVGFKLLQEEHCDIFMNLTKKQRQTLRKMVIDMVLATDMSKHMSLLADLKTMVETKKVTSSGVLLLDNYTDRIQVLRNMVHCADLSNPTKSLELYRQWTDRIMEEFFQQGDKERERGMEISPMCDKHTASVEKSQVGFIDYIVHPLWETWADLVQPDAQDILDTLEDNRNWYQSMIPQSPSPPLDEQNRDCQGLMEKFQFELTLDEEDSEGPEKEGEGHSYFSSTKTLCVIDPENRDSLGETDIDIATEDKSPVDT
For orientation: qHTS replaces the single test concentration by a dilution series.

Test [9] addresses Dual specificity protein kinase CLK4 (Homo sapiens) (UniProt Q9HAZ1). The experiment in a line: qHTS Assay for Inhibitors of CDC-like Kinase 4 (Kinase-Glo Assay) (AID 1770). Also: % is scaled to controls: 0 for no effect and ±100 for the full control effect; nearly all actives have a fitted effect of over 65% in size. The note with it: recombinant Clk4, Kinase-Glo ATP depletion luminescence; series mostly up to 66.7 µM. The essentials:
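Substrate mix (RS peptide 100 uM, ATP 1 uM) dispensed, compound pinned in, then Clk4 added to 25 nM final. Incubated 4.5 h at RT; Kinase-Glo reagent added, luminescence read after 5 min.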

Test [10] shares this target. The experiment in a line: qHTS Assay for Inhibitors of CDC-like Kinase 4 (ADP-Glo Assay) (AID 1771). Also: % is scaled to controls: 0 for no effect and ±100 for the full control effect; nearly all actives have a fitted effect of over 70% in size. The note with it: recombinant CLK4, ADP-Glo luminescence; series mostly up to 80 µM. A digest of the protocol:
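ADP production was read by ADP-Glo luminescence after residual ATP depletion, following 1 h room-temperature reaction of 25 nM Clk4, 1 uM ATP and 100 uM RS peptide with MgCl2, EGTA, DTT and Triton X-100.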

Test [11] shares this target. The experiment in a line: qHTS Assay for Inhibitors of CDC-like Kinase 4 (ADP-FP Assay) (AID 1795).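 Also: recombinant human CLK4 phosphorylating RS repeat peptide at 1 µM ATP; % is scaled to controls: 0 for no effect and ±100 for the full control effect; nearly all actives have a fitted effect of over 60% in size.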 The following applies: Transcreener ADP fluorescence polarization; series mostly up to 50 µM. The essentials:
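Clk4 6.25 nM; RS peptide 100 uM; ATP 1 uM; 25 mM Tris pH 7.5, 10 mM MgCl2; 1 h reaction. ADP detected via antibody/orange tracer FP displacement; TG003 positive control.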

Test [12] addresses Ubiquitin carboxyl-terminal hydrolase 1 (Homo sapiens) (UniProt O94782). The experiment in a line: Inhibitors of USP1/UAF1: Pilot qHTS (AID 504865).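 Also: rhodamine fluorescence freed from ubiquitin-rhodamine substrate followed over time; top concentration of the series differs between compounds; % is scaled to controls: 0 for no effect and ±100 for the full control effect; nearly all actives have a fitted effect of over 35% in size.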 The note with it: purified USP1/UAF1, Ub-rhodamine cleavage fluorescence; series mostly up to 54.9 µM. The essentials:
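In 50mM HEPES pH 7.8 containing 0.5mM EDTA, 1mM TCEP, 0.1 mg/ml BSA and 0.01% Tween-20, 1nM USP1/UAF1 is exposed to compound for 15 min, then Ub-Rho (150nM final) is added and fluorescence is read over time.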

Test [13] can be described thus: Primary qHTS for small molecule stabilizers of the endoplasmic reticulum resident proteome: Secreted ER Calcium Modulated Protein (SERCaMP) assay (AID 1508630). Also: % is scaled to controls: 0 for no effect and ±100 for the full control effect. The following applies: SH-SY5Y GLuc-SERCaMP (Gaussia luciferase released on ER calcium loss) secretion, thapsigargin, luminescence; series mostly up to 38.4 µM. The essentials:
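The SH-SY5Y reporter protocol was run at 3 concentrations up to 38.3 uM (primary) or 11 concentrations (follow-up): 16 h compound, 100 nM thapsigargin for 4 h, then extracellular luciferase luminescence.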

Test [14] deals with Cytochrome P450 1A2 (Homo sapiens) (UniProt P05177). In words: p450-cyp1a2 (AID 410; calls by dose curve; also: potency is read from the fitted curve at half-maximal effect). The following applies: recombinant CYP1A2, luciferin-ME demethylation, luminescence; series mostly up to 57 µM. A digest of the protocol:
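Luminescent demethylation readout: Luciferin-ME (100uM, equal to Km) turned over by 20nM CYP1A2 for 60 min at room temperature after NADPH regeneration addition, following 10 min compound preincubation. Normalization used 57 uM furafylline as full inhibition.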

The target in test [15] is Cytochrome P450 3A4 (Homo sapiens) (UniProt P08684). In words: qHTS Assay for Activators of Cytochrome P450 3A4 (AID 885). Also: nearly all actives have a fitted effect of over 65% in size. The following applies: recombinant CYP3A4, Luciferin-PPXE luminescence, 60 min; series mostly up to 57.1 µM. The essentials:
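Using 20nM recombinant human CYP3A4 in potassium phosphate (200mM), substrate Luciferin-PPXE at 25uM, luminescent luciferin detection followed a 60-min RT NADPH reaction; data scaled to 57 uM ketoconazole.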

For test [16] the target is unchanged. In words: qHTS Assay for Inhibitors and Substrates of Cytochrome P450 3A4 (AID 884). Also: potency is read from the fitted curve at half-maximal effect; nearly all actives have a fitted effect of over 50% in size. The note with it: recombinant CYP3A4, Luciferin-PPXE luminescence; series mostly up to 57.1 µM. The essentials: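 Luminescent readout of luciferin produced by CYP3A4 (20 nM) dealkylation of Luciferin-PPXE, 25 uM (its KM). NADPH-driven reaction ran 60 min at RT after 10 min compound preincubation; data scaled to 57 uM ketoconazole as 100% inhibition.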

Sequence of Dual specificity protein kinase CLK4 (Homo sapiens) (Q9HAZ1 whole entry, looked up): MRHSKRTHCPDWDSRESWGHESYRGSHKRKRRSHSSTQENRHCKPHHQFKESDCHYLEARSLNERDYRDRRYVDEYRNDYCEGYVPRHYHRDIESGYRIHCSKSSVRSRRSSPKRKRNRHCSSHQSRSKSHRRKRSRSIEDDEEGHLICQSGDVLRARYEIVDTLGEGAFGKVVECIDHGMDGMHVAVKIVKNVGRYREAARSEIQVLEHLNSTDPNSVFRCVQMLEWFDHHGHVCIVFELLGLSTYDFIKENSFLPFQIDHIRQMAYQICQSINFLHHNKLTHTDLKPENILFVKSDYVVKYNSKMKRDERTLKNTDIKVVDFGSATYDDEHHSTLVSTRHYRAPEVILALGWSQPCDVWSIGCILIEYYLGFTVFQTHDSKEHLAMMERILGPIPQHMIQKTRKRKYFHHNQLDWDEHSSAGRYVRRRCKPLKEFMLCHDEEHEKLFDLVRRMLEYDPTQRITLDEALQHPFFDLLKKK
Sequence of Cytochrome P450 3A4 (Homo sapiens) (P08684 whole entry, looked up): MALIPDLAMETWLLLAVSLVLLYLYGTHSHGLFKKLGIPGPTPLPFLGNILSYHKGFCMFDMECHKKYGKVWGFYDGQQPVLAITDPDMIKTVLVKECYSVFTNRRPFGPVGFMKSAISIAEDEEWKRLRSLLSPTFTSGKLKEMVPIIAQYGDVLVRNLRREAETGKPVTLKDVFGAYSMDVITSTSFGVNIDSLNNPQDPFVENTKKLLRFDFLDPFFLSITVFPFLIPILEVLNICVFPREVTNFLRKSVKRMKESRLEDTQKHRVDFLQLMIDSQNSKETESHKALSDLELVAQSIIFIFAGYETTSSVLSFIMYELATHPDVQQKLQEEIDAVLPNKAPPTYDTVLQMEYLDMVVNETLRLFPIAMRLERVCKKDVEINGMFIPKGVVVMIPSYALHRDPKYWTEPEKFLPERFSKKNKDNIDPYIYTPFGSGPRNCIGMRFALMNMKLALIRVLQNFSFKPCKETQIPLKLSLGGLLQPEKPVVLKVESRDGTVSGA
Sequence of Cytochrome P450 1A2 (Homo sapiens) (P05177 whole entry, looked up): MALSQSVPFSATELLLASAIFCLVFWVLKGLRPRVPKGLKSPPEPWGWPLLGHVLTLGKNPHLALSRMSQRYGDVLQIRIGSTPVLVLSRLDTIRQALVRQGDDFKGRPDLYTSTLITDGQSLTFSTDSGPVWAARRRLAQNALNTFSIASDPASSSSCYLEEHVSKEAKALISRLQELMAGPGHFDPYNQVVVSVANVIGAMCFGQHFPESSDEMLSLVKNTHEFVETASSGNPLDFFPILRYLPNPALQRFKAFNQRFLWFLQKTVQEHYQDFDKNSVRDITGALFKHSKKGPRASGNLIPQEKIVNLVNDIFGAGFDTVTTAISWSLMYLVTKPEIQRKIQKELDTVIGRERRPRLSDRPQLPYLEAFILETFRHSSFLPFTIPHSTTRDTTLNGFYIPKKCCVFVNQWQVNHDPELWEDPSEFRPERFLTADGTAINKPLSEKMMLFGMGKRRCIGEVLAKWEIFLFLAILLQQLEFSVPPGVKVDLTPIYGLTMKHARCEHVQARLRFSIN
Sequence of Ubiquitin carboxyl-terminal hydrolase 1 (Homo sapiens) (O94782 whole entry, looked up): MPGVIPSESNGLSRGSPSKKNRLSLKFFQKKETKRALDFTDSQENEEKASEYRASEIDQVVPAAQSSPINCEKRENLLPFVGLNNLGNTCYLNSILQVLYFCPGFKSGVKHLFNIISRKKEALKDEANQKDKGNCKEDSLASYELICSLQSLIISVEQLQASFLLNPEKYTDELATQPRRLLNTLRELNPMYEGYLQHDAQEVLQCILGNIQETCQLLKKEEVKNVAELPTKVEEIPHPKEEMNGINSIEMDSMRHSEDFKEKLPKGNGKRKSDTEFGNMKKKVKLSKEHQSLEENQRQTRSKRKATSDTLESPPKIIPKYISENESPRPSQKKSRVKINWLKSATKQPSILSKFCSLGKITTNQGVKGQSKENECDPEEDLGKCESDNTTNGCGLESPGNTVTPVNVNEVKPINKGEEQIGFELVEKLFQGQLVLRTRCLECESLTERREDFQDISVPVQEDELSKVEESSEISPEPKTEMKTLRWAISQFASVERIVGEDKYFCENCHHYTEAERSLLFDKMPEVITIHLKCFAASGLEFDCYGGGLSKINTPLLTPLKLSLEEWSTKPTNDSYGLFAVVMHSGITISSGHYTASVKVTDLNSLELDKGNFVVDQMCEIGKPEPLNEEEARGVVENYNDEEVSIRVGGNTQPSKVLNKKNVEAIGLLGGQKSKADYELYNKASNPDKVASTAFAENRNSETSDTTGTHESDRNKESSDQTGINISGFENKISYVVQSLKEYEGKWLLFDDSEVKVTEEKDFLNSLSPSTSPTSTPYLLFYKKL
Sequence of Lysosomal acid glucosylceramidase (Homo sapiens) (P04062 whole entry, looked up): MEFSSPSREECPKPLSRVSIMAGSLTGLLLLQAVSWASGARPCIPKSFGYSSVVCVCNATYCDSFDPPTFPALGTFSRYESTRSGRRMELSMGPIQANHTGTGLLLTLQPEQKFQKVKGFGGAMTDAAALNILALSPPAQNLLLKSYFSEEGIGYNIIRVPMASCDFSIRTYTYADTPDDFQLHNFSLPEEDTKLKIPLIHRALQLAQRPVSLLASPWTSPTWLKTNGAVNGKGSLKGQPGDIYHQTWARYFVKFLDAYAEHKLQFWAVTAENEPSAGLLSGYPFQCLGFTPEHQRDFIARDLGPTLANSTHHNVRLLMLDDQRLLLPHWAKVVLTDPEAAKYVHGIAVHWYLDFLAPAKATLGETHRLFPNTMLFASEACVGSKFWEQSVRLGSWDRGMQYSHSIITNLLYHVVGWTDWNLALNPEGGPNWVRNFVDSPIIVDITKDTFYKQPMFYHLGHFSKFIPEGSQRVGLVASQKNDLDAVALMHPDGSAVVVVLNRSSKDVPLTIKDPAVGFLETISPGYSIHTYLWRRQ
Sequence of Glucocorticoid receptor (Homo sapiens) (P04150 whole entry, looked up): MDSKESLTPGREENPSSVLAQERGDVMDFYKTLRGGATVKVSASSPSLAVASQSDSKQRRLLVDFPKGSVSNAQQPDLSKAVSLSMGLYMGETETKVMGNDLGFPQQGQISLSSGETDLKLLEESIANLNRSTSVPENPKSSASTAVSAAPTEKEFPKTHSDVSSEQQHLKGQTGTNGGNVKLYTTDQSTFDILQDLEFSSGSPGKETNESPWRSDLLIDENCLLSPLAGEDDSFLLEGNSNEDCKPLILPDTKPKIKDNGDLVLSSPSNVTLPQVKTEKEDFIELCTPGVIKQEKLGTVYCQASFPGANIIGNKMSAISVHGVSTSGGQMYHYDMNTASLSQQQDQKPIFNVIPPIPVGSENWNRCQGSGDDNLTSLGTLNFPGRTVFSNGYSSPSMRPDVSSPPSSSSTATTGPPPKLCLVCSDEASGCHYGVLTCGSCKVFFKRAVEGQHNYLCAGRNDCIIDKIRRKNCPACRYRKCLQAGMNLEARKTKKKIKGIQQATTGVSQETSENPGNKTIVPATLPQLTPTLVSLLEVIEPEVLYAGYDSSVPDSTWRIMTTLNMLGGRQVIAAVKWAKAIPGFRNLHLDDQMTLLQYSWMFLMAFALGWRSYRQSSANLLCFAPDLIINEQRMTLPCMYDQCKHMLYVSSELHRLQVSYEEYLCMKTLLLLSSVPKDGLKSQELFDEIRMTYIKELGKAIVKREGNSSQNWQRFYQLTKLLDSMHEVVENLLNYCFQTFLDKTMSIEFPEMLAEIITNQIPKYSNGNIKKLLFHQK

Consider `CN(C)C(=O)c1ccc(-c2cncnc2N(C)Cc2ccco2)cc1`, for which the Potency is over 11.4 µM in test [1], over 46 µM in test [5] and over 46 µM in test [6]. The activity change, negative = inhibition in test [2] was -9.99%; in [3], -12.8%. For the same compound, the activity, negative = inhibition in test [4] is 3.83%. Besides, the Potency result in test [7], in test [8], in test [9], in [10], in test [11] and in test [12] was “inactive” throughout. In addition, the outcome in [13] was inactive.

In the case of `CCNc1ncc2nc(-c3cccs3)c(=O)n(Cc3cccc(OC)c3)c2n1`, the Potency in test [1] was over 11.4 µM; in [14] it was 0.126 µM (active); in test [5] it was over 9.22 µM; in test [6], over 46 µM. Further, in test [2], the activity change, negative = inhibition is 19.3%. Further, the Potency result in test [7], in [8], in test [15], in test [9], in test [10] and in [11] was “inactive” each time. Also, the Potency result in [12] was “inactive”. In addition, the outcome in test [13] was inactive.

`COc1ncc2nc(-c3ccc(Cl)cc3)c(=O)n(CCC#N)c2n1`: the Potency is over 11.4 µM in test [1], over 9.22 µM in test [5] and over 46 µM in test [6]. Besides, the activity change, negative = inhibition in test [2] was -9.68%; in test [3], 3.96%. Also, the activity, negative = inhibition in test [4] is -4.68%. In addition, the Potency entry in [7], in test [8], in [9], in [10], in test [11] and in test [12] was “inactive” each time. In addition, in [13], the result was inactive.

Consider `CN(C)c1ncc2nc(CCc3ccccc3)c(=O)n(C3CC3)c2n1`, for which the Potency in test [1] was over 11.4 µM; in [14], 3.16 µM (active); in [5], over 9.22 µM; in test [6], over 46 µM. Also, the activity change, negative = inhibition in test [2] was 1.45%. Moreover, the activity, negative = inhibition in test [4] is -4.87%. Moreover, the Potency result in test [7], in test [15], in test [9], in test [10], in test [11] and in test [12] was “inactive” throughout. Besides, in test [13], the outcome was inactive.

As to `CCNc1ncc2nc(-c3cccs3)c(=O)n(Cc3cccs3)c2n1`, the Potency was over 11.4 µM in test [1]; 1.26 µM (active) in [14]; over 9.22 µM in test [5]; over 46 µM in test [6]; 6.31 µM (active) in test [16]. Further, the activity change, negative = inhibition in test [2] is 9.95%. Besides, the Potency entry in test [7], in [15], in test [9], in [10], in [11] and in test [12] was “inactive” in each case. Moreover, the result in test [13] was inactive.

Regarding `COc1ncc2nc(-c3ccccc3)c(=O)n(C3CC3)c2n1`, the Potency in test [1] was over 11.4 µM; in [5], over 9.22 µM; in test [6], over 46 µM. The activity change, negative = inhibition in [2] was -10.7%; in [3] it was 7.49%. The activity, negative = inhibition in [4] is -13.4%. For the same compound, the Potency result in [7], in test [8], in test [9], in [10], in [11] and in test [12] was “inactive” each time. Further, the outcome in test [13] was inactive.

Regarding `Cc1cnc(CNc2nc(-c3c(C)noc3C)nc3ccccc23)cn1`, the Potency in [1] is over 11.4 µM; in test [5], over 46 µM; in test [6] it was over 46 µM. In addition, the activity change, negative = inhibition was 9.21% in test [2] and 15% in test [3]. For the same compound, the activity, negative = inhibition in [4] is -4.92%. Further, the Potency entry in test [7], in test [9], in [10], in test [11] and in test [12] was “inactive” in each case. Besides, the result in test [13] was inactive.
